# Where two headings read alike, the source gives them in different places.
# Assays:
# STK4 = conditions: read-out: apparent Kd, n = 1
# SYK = conditions: read-out: apparent Kd, n = 1
# [1] = compound concentrations:100 nM and 1000 nM (sheet 'Lestaurtinib' of Supplementary Table 1),run:Lestaurtinib_02482_R1,Plate:MR011
# [2] = compound concentrations:100 nM and 1000 nM (sheet 'Lestaurtinib' of Supplementary Table 1),run:Lestaurtinib_02482_R2,Plate:MR011
# [3] = compound concentrations:100 nM and 1000 nM (sheet 'Lestaurtinib' of Supplementary Table 1),run:Lestaurtinib_02482_R3,Plate:MR011
# [4] = compound concentrations:100 nM and 1000 nM (sheet 'Lestaurtinib' of Supplementary Table 1),run:Lestaurtinib_02487_R1,Plate:MR012
# [5] = compound concentrations:100 nM and 1000 nM (sheet 'Lestaurtinib' of Supplementary Table 1),run:Lestaurtinib_02496_R1,Plate:MR013
# [6] = compound concentrations:100 nM and 1000 nM (sheet 'Lestaurtinib' of Supplementary Table 1),run:Lestaurtinib_02566_R3,Plate:MR014
# [7] = compound concentrations:100 nM and 1000 nM (sheet 'Lestaurtinib' of Supplementary Table 1),run:Lestaurtinib_02577_R3,Plate:MR016
# [8] = compound concentrations:100 nM and 1000 nM (sheet 'Lestaurtinib' of Supplementary Table 1),run:Lestaurtinib_02584_R1,Plate:MR017
# [9] = compound concentrations:100 nM and 1000 nM (sheet 'Lestaurtinib' of Supplementary Table 1),run:Lestaurtinib_02584_R3,Plate:MR017
# [10] = compound concentrations:100 nM and 1000 nM (sheet 'Lestaurtinib' of Supplementary Table 1),run:Lestaurtinib_02601_R1,Plate:MR018
# [11] = compound concentrations:100 nM and 1000 nM (sheet 'Lestaurtinib' of Supplementary Table 1),run:Lestaurtinib_02601_R2,Plate:MR018
# [12] = compound concentrations:100 nM and 1000 nM (sheet 'Lestaurtinib' of Supplementary Table 1),run:Lestaurtinib_02601_R3,Plate:MR018
# [13] = compound concentrations:100 nM and 1000 nM (sheet 'Lestaurtinib' of Supplementary Table 1),run:Lestaurtinib_02606_R1,Plate:MR019
# [14] = compound concentrations:100 nM and 1000 nM (sheet 'Lestaurtinib' of Supplementary Table 1),run:Lestaurtinib_02606_R2,Plate:MR019
# [15] = compound concentrations:100 nM and 1000 nM (sheet 'Lestaurtinib' of Supplementary Table 1),run:Lestaurtinib_02624_R1,Plate:MR020
# [16] = compound concentrations:100 nM and 1000 nM (sheet 'Lestaurtinib' of Supplementary Table 1),run:Lestaurtinib_02741_R2,Plate:MR023
substance,measurement,setting,value
Lestaurtinib,potency estimated from few doses,STK4; [1],34.5 nM
same,potency estimated from few doses,STK4; [2],42.5 nM
same,potency estimated from few doses,STK4; [3],38.1 nM
same,potency estimated from few doses,STK4; [4],33 nM
same,potency estimated from few doses,"STK4; compound concentrations:100 nM and 1000 nM (sheet 'Lestaurtinib' of Supplementary Table 1),run:Lestaurtinib_02487_R3,Plate:MR012",48 nM
same,potency estimated from few doses,STK4; [5],39.4 nM
same,potency estimated from few doses,"STK4; compound concentrations:100 nM and 1000 nM (sheet 'Lestaurtinib' of Supplementary Table 1),run:Lestaurtinib_02496_R3,Plate:MR013",36.6 nM
same,potency estimated from few doses,"STK4; compound concentrations:100 nM and 1000 nM (sheet 'Lestaurtinib' of Supplementary Table 1),run:Lestaurtinib_02566_R2,Plate:MR014",53.6 nM
same,potency estimated from few doses,STK4; [6],36.8 nM
same,potency estimated from few doses,"STK4; compound concentrations:100 nM and 1000 nM (sheet 'Lestaurtinib' of Supplementary Table 1),run:Lestaurtinib_02572_R2,Plate:MR015",38.4 nM
same,potency estimated from few doses,"STK4; compound concentrations:100 nM and 1000 nM (sheet 'Lestaurtinib' of Supplementary Table 1),run:Lestaurtinib_02572_R3,Plate:MR015",51.5 nM
same,potency estimated from few doses,STK4; [7],26.1 nM
same,potency estimated from few doses,STK4; [8],32.3 nM
same,potency estimated from few doses,"STK4; compound concentrations:100 nM and 1000 nM (sheet 'Lestaurtinib' of Supplementary Table 1),run:Lestaurtinib_02584_R2,Plate:MR017",37.7 nM
same,potency estimated from few doses,STK4; [9],39.7 nM
same,potency estimated from few doses,STK4; [10],47.3 nM
same,potency estimated from few doses,STK4; [11],41.1 nM
same,potency estimated from few doses,STK4; [12],51.2 nM
same,potency estimated from few doses,STK4; [13],38.6 nM
same,potency estimated from few doses,STK4; [14],55.6 nM
same,potency estimated from few doses,STK4; [15],48.3 nM
same,potency estimated from few doses,"STK4; compound concentrations:100 nM and 1000 nM (sheet 'Lestaurtinib' of Supplementary Table 1),run:Lestaurtinib_02724_R1,Plate:MR021",52.4 nM
same,potency estimated from few doses,"STK4; compound concentrations:100 nM and 1000 nM (sheet 'Lestaurtinib' of Supplementary Table 1),run:Lestaurtinib_02724_R2,Plate:MR021",41.4 nM
same,potency estimated from few doses,"STK4; compound concentrations:100 nM and 1000 nM (sheet 'Lestaurtinib' of Supplementary Table 1),run:Lestaurtinib_02724_R3,Plate:MR021",39.8 nM
same,potency estimated from few doses,STK4; [16],36.2 nM
same,potency estimated from few doses,"STK4; compound concentrations:100 nM and 1000 nM (sheet 'Lestaurtinib' of Supplementary Table 1),run:Lestaurtinib_02748_R2,Plate:MR024",31.7 nM
same,potency estimated from few doses,"STK4; compound concentrations:100 nM and 1000 nM (sheet 'Lestaurtinib' of Supplementary Table 1),run:Lestaurtinib_02748_R3,Plate:MR024",40.9 nM
same,potency estimated from few doses,"STK4; compound concentrations:100 nM and 1000 nM (sheet 'Lestaurtinib' of Supplementary Table 1),run:Lestaurtinib_02752_R1,Plate:MR025",51.5 nM
same,potency estimated from few doses,"STK4; compound concentrations:100 nM and 1000 nM (sheet 'Lestaurtinib' of Supplementary Table 1),run:Lestaurtinib_02752_R2,Plate:MR025",36.2 nM
same,potency estimated from few doses,"STK4; compound concentrations:100 nM and 1000 nM (sheet 'Lestaurtinib' of Supplementary Table 1),run:Lestaurtinib_02752_R3,Plate:MR025",35.9 nM
same,potency estimated from few doses,"STK4; compound concentrations:100 nM and 1000 nM (sheet 'Lestaurtinib' of Supplementary Table 1),run:Lestaurtinib_02766_R2,Plate:MR027",45.4 nM
same,potency estimated from few doses,"STK4; compound concentrations:100 nM and 1000 nM (sheet 'Lestaurtinib' of Supplementary Table 1),run:Lestaurtinib_02768_R1,Plate:MR028",43.2 nM
same,potency estimated from few doses,"STK4; compound concentrations:100 nM and 1000 nM (sheet 'Lestaurtinib' of Supplementary Table 1),run:Lestaurtinib_02795_R2,Plate:MR022",29.7 nM
same,potency estimated from few doses,"STK4; compound concentrations:100 nM and 1000 nM (sheet 'Lestaurtinib' of Supplementary Table 1),run:Lestaurtinib_02802_R1,Plate:MR029",34.7 nM
same,potency estimated from few doses,"STK4; compound concentrations:100 nM and 1000 nM (sheet 'Lestaurtinib' of Supplementary Table 1),run:Lestaurtinib_02896_R1,Plate:MR030",35.8 nM
same,potency estimated from few doses,"STK4; compound concentrations:100 nM and 1000 nM (sheet 'Lestaurtinib' of Supplementary Table 1),run:Lestaurtinib_03172_R1,Plate:MR031",30.6 nM
same,potency estimated from few doses,"STK4; compound concentrations:100 nM and 1000 nM (sheet 'Lestaurtinib' of Supplementary Table 1),run:Lestaurtinib_03172_R2,Plate:MR031",38.8 nM
same,potency estimated from few doses,"STK4; compound concentrations:100 nM and 1000 nM (sheet 'Lestaurtinib' of Supplementary Table 1),run:Lestaurtinib_03172_R3,Plate:MR031",35.2 nM
same,potency estimated from few doses,"STK4; compound concentrations:100 nM and 1000 nM (sheet 'Lestaurtinib' of Supplementary Table 1),run:Lestaurtinib_03252_R2,Plate:MR032",45.6 nM
same,potency estimated from few doses,"STK4; compound concentrations:100 nM and 1000 nM (sheet 'Lestaurtinib' of Supplementary Table 1),run:Lestaurtinib_03260_R1,Plate:MR033",38.2 nM
same,potency estimated from few doses,"STK4; compound concentrations:100 nM and 1000 nM (sheet 'Lestaurtinib' of Supplementary Table 1),run:Lestaurtinib_03260_R2,Plate:MR033",47.5 nM
same,potency estimated from few doses,"SYK; compound concentrations:100 nM and 1000 nM (sheet 'Lestaurtinib' of Supplementary Table 1),run:Lestaurtinib_02339_R1,Plate:MR001",511 nM
same,potency estimated from few doses,"SYK; compound concentrations:100 nM and 1000 nM (sheet 'Lestaurtinib' of Supplementary Table 1),run:Lestaurtinib_02364_R1,Plate:MR002",481 nM
same,potency estimated from few doses,"SYK; compound concentrations:100 nM and 1000 nM (sheet 'Lestaurtinib' of Supplementary Table 1),run:Lestaurtinib_02364_R3,Plate:MR002",486 nM
same,potency estimated from few doses,"SYK; compound concentrations:100 nM and 1000 nM (sheet 'Lestaurtinib' of Supplementary Table 1),run:Lestaurtinib_02367_R1,Plate:MR003",140 nM
same,potency estimated from few doses,"SYK; compound concentrations:100 nM and 1000 nM (sheet 'Lestaurtinib' of Supplementary Table 1),run:Lestaurtinib_02381_R1,Plate:MR004",206 nM
same,potency estimated from few doses,"SYK; compound concentrations:100 nM and 1000 nM (sheet 'Lestaurtinib' of Supplementary Table 1),run:Lestaurtinib_02381_R2,Plate:MR004",170 nM
same,potency estimated from few doses,"SYK; compound concentrations:100 nM and 1000 nM (sheet 'Lestaurtinib' of Supplementary Table 1),run:Lestaurtinib_02381_R3,Plate:MR004",440 nM
same,potency estimated from few doses,"SYK; compound concentrations:100 nM and 1000 nM (sheet 'Lestaurtinib' of Supplementary Table 1),run:Lestaurtinib_02407_R1,Plate:MR005",189 nM
same,potency estimated from few doses,"SYK; compound concentrations:100 nM and 1000 nM (sheet 'Lestaurtinib' of Supplementary Table 1),run:Lestaurtinib_02407_R2,Plate:MR005",134 nM
same,potency estimated from few doses,"SYK; compound concentrations:100 nM and 1000 nM (sheet 'Lestaurtinib' of Supplementary Table 1),run:Lestaurtinib_02407_R3,Plate:MR005",157 nM
same,potency estimated from few doses,"SYK; compound concentrations:100 nM and 1000 nM (sheet 'Lestaurtinib' of Supplementary Table 1),run:Lestaurtinib_02422_R2,Plate:MR006",507 nM
same,potency estimated from few doses,"SYK; compound concentrations:100 nM and 1000 nM (sheet 'Lestaurtinib' of Supplementary Table 1),run:Lestaurtinib_02422_R3,Plate:MR006",218 nM
same,potency estimated from few doses,"SYK; compound concentrations:100 nM and 1000 nM (sheet 'Lestaurtinib' of Supplementary Table 1),run:Lestaurtinib_02437_R2,Plate:MR007",500 nM
same,potency estimated from few doses,"SYK; compound concentrations:100 nM and 1000 nM (sheet 'Lestaurtinib' of Supplementary Table 1),run:Lestaurtinib_02438_R2,Plate:MR008",161 nM
same,potency estimated from few doses,"SYK; compound concentrations:100 nM and 1000 nM (sheet 'Lestaurtinib' of Supplementary Table 1),run:Lestaurtinib_02443_R1,Plate:MR009",437 nM
same,potency estimated from few doses,"SYK; compound concentrations:100 nM and 1000 nM (sheet 'Lestaurtinib' of Supplementary Table 1),run:Lestaurtinib_02473_R1,Plate:MR010",478 nM
same,potency estimated from few doses,"SYK; compound concentrations:100 nM and 1000 nM (sheet 'Lestaurtinib' of Supplementary Table 1),run:Lestaurtinib_02473_R2,Plate:MR010",446 nM
same,potency estimated from few doses,"SYK; compound concentrations:100 nM and 1000 nM (sheet 'Lestaurtinib' of Supplementary Table 1),run:Lestaurtinib_02473_R3,Plate:MR010",416 nM
same,potency estimated from few doses,SYK; [1],523 nM
same,potency estimated from few doses,SYK; [2],462 nM
same,potency estimated from few doses,SYK; [3],432 nM
same,potency estimated from few doses,SYK; [4],598 nM
same,potency estimated from few doses,"SYK; compound concentrations:100 nM and 1000 nM (sheet 'Lestaurtinib' of Supplementary Table 1),run:Lestaurtinib_02487_R2,Plate:MR012",495 nM
same,potency estimated from few doses,SYK; [5],515 nM
same,potency estimated from few doses,"SYK; compound concentrations:100 nM and 1000 nM (sheet 'Lestaurtinib' of Supplementary Table 1),run:Lestaurtinib_02496_R2,Plate:MR013",579 nM
same,potency estimated from few doses,"SYK; compound concentrations:100 nM and 1000 nM (sheet 'Lestaurtinib' of Supplementary Table 1),run:Lestaurtinib_02566_R1,Plate:MR014",297 nM
same,potency estimated from few doses,SYK; [6],134 nM
same,potency estimated from few doses,"SYK; compound concentrations:100 nM and 1000 nM (sheet 'Lestaurtinib' of Supplementary Table 1),run:Lestaurtinib_02577_R1,Plate:MR016",260 nM
same,potency estimated from few doses,SYK; [7],149 nM
same,potency estimated from few doses,SYK; [8],473 nM
same,potency estimated from few doses,SYK; [9],401 nM
same,potency estimated from few doses,SYK; [10],420 nM
same,potency estimated from few doses,SYK; [11],553 nM
same,potency estimated from few doses,SYK; [12],462 nM
same,potency estimated from few doses,SYK; [13],388 nM
same,potency estimated from few doses,SYK; [14],511 nM
same,potency estimated from few doses,"SYK; compound concentrations:100 nM and 1000 nM (sheet 'Lestaurtinib' of Supplementary Table 1),run:Lestaurtinib_02606_R3,Plate:MR019",488 nM
same,potency estimated from few doses,SYK; [15],402 nM
same,potency estimated from few doses,"SYK; compound concentrations:100 nM and 1000 nM (sheet 'Lestaurtinib' of Supplementary Table 1),run:Lestaurtinib_02624_R2,Plate:MR020",440 nM
same,potency estimated from few doses,"SYK; compound concentrations:100 nM and 1000 nM (sheet 'Lestaurtinib' of Supplementary Table 1),run:Lestaurtinib_02624_R3,Plate:MR020",215 nM
same,potency estimated from few doses,"SYK; compound concentrations:100 nM and 1000 nM (sheet 'Lestaurtinib' of Supplementary Table 1),run:Lestaurtinib_02741_R1,Plate:MR023",395 nM
same,potency estimated from few doses,SYK; [16],396 nM
same,potency estimated from few doses,"SYK; compound concentrations:100 nM and 1000 nM (sheet 'Lestaurtinib' of Supplementary Table 1),run:Lestaurtinib_02741_R3,Plate:MR023",236 nM

# Reference: publication PMC11062922 (Nature Chemical Biology, 2023)
